# Data reported in PubChem BioAssay.
# Several values for one entry are separate records, joined by “and”; a condition that tells them apart may be missing. Equal entries are not always repeated. Activity calls are given as the source filed them. Unless noted, how the calls were made is not given here.
# Experiments:
# [1] = test system: Wnt5a (protein binding on small-molecule microarray); assay: Wnt5a binders on small-molecule microarray, primary screen, biophysical, 635/667 nm fluorescence (AID 1142); conditions: 635 nm fluorescence, higher = more signal;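 further: fluorescence read at 667 nm with signal to noise per printed feature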
# [2] = cell viability in Huh7 cells, primary screen, cytotoxicity control for HCV replication inhibitor project, CellTiter-Glo luminescence, basal, 48 h (AID 1143); conditions: Huh7 HCV replicon, higher = more signal, called active from +8 up or from −8 down;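 further: Huh7 hepatoma cells carrying a hepatitis C replication reporter with no stimulus; test concentration not given here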
# [3] = P. aeruginosa biofilm formation inhibitors, primary screen, PAO1 strain, BacTiter-Glo luminescence, LB-PBS (AID 1144); conditions: 12 h, higher = more signal
# [4] = CREB reporter modulators without forskolin, primary screen, cell-based, PC12, CRE-LacZ reporter, unstimulated (AID 1145); conditions: no forskolin, luminescence, 4.5 h, higher = more signal, called active from +8 up or from −8 down
# [5] = CREB reporter modulators under forskolin, primary screen, cell-based, PC12, CRE-LacZ reporter, forskolin-stimulated (AID 1146); conditions: luminescence, 4.5 h, higher = more signal, called active from +8 up or from −8 down;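 further: PC12 cells with 6xCRE LacZ reporter stimulated by forskolin 10 µM; beta-galactosidase reporter signal reflecting CREB driven transcription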
# [6] = molecular target: Streptavidin (Streptomyces avidinii) (UniProt P22629); assay: streptavidin binders on small-molecule microarray, primary screen, artefact control for SMM compound annotation, biophysical, 635/667 nm fluorescence (AID 1147); conditions: streptavidin binding, higher = more signal;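 further: signal reflects streptavidin binding to arrayed compounds as a control protein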
# [7] = small-molecule binders of probe aInhba, primary screen, biochemical, small-molecule microarray, 635/667 nm fluorescence (AID 1148); conditions: higher = more signal;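 further: score merges 667nm spot fluorescence with signal-to-noise for antibody binding to printed compounds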
# Torsin-1A (Homo sapiens) [8] = molecular target: Torsin-1A (Homo sapiens) (UniProt O14656); assay: torsin A binders from cell lysate, primary screen, small-molecule microarray, wild-type, 635/667 nm (AID 1149); conditions: COS7 hTOR1A-WT lysate, 635 nm fluorescence, higher = more signal
# Torsin-1A (Homo sapiens) [9] = molecular target: Torsin-1A (Homo sapiens) (UniProt O14656); assay: small-molecule binders of mutant TOR1A in lysate, primary screen, cell lysate, small-molecule microarray, COS7 lysate, 635/667 nm fluorescence (AID 1150); conditions: COS7 hTOR1A mutant lysate, 635 nm fluorescence, higher = more signal;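 further: score pools 667 nm emission and signal to noise measuring lysate protein binding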
# [10] = test system: Sonic hedgehog protein (Shh); assay: small-molecule binders of Shh protein, primary screen, biochemical, small-molecule microarray, 635/667 nm fluorescence (AID 1151); conditions: small-molecule microarray binding, 635 nm fluorescence; higher = more signal;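 further: Shh protein binding to compounds spotted on small-molecule microarray slides; score combines spot fluorescence intensity with signal-to-noise across triplicate slides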
# [11] = E. coli DRC41 culture turbidity changes, primary screen, E. coli filamentation inducer project, strain DRC41, OD650, 48 h (AID 1152);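 further: E. coli MC1000 strain DRC41 lacking acrAB efflux pump and sulA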; conditions: E. coli DRC41 (acrAB sulA), higher = more signal, called active from +8 up or from −8 down
# [12] = small-molecule binders of probe aLefty1, primary screen, biochemical, small-molecule microarray, 635/667 nm fluorescence (AID 1153); conditions: higher = more signal;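 further: score merges spot fluorescence with signal-to-noise ratio from the scanned slide images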
# [13] = PSAC antagonists in infected red cells, primary screen, cell-based, P. falciparum Indochina, OD700, 1 h (AID 1154); conditions: P. falciparum Indochina infected RBC osmotic lysis, higher = more signal, called active from +8 up or from −8 down
# [14] = PSAC antagonists in infected red cells, primary screen, cell-based, P. falciparum Indochina, OD700, 2 h (AID 1155);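 further: lysis reports solute entry through the parasite surface anion channel PSAC; channel blockers reduce lysis of infected cells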; conditions: P. falciparum Indochina infected erythrocytes, osmotic lysis OD700; higher = more signal, called active from +8 up or from −8 down
# [15] = osmotic lysis modulators in infected erythrocytes, primary screen, PSAC antagonist project, cell-based, P. falciparum Indochina, OD700, 3 h (AID 1156); conditions: higher = more signal, called active from +8 up or from −8 down
# [16] = PSAC antagonists in infected red cells, primary screen, cell-based, P. falciparum Indochina, OD700, 18 h (AID 1157); conditions: P. falciparum Indochina infected erythrocytes, osmotic lysis OD700, 18 h; higher = more signal, called active from +8 up or from −8 down
# [17] = modulators of S6 phosphorylation in cells, primary screen, cell-based, A549, cytoblot, luminescence, serum-stimulated (AID 1158); conditions: A549 phospho-S6 cytoblot, 5 h, higher = more signal;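 further: serum-stimulated A549 lung adenocarcinoma cells; signal is phosphorylated S6 detected by cytoblot immunostaining with HRP secondary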
# [18] = molecular target: NADPH oxidase 2 (Homo sapiens) (UniProt P04839); assay: NOX2-dependent H2O2 signal modulators, primary screen, NOX inhibitor project, cell-based, HEK293-NOX2, PMA-stimulated, Amplex Red fluorescence (AID 1159); conditions: 45 min, higher = more signal, called active from +8 up or from −8 down; further: test concentration not given here
# [19] = molecular target: NADPH oxidase 4 (Homo sapiens) (UniProt Q9NPH5); assay: NOX4-dependent H2O2 signal modulators, primary screen, NOX inhibitor project, cell-based, HEK293-NOX4, tetracycline-induced, Amplex Red fluorescence (AID 1160); conditions: 45 min, higher = more signal, called active from +8 up or from −8 down
# [20] = molecular target: NADPH oxidase 5 (Homo sapiens) (UniProt Q96PH1); assay: NOX5-dependent H2O2 signal modulators, primary screen, NOX inhibitor project, cell-based, HEK293-NOX5, Amplex Red fluorescence (AID 1161); conditions: HEK293-NOX5, ionomycin, 45 min, higher = more signal
# NADPH oxidase 5 (Homo sapiens), sequence (Q96PH1 whole entry, looked up): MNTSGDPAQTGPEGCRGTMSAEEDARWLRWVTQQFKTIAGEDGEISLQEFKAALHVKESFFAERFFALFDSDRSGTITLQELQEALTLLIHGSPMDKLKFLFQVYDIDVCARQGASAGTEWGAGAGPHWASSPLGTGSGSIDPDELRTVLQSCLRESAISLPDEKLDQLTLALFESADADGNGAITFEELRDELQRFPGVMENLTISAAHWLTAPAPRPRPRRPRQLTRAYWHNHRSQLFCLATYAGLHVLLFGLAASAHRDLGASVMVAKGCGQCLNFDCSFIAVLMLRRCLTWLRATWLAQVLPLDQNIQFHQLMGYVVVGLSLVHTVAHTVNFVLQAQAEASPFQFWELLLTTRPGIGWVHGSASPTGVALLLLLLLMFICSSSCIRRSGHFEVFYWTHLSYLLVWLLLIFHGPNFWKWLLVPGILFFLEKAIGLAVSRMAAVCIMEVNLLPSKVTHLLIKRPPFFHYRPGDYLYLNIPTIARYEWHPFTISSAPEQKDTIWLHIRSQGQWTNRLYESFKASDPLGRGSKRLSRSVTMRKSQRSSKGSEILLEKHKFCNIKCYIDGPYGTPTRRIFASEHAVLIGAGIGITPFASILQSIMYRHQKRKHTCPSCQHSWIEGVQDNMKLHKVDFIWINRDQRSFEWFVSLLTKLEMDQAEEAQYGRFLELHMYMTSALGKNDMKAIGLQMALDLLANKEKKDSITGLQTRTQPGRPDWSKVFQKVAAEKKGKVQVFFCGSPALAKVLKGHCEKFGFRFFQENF
# Torsin-1A (Homo sapiens), sequence (O14656 whole entry, looked up): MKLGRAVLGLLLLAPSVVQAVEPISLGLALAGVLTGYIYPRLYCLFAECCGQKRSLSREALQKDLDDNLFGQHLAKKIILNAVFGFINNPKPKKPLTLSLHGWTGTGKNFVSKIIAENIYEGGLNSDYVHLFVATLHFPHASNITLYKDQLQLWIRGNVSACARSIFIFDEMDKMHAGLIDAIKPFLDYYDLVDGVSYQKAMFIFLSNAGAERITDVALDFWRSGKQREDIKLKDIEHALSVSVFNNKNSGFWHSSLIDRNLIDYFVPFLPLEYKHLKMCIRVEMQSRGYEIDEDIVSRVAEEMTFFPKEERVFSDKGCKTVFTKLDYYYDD
# NADPH oxidase 4 (Homo sapiens), sequence (Q9NPH5 whole entry, looked up): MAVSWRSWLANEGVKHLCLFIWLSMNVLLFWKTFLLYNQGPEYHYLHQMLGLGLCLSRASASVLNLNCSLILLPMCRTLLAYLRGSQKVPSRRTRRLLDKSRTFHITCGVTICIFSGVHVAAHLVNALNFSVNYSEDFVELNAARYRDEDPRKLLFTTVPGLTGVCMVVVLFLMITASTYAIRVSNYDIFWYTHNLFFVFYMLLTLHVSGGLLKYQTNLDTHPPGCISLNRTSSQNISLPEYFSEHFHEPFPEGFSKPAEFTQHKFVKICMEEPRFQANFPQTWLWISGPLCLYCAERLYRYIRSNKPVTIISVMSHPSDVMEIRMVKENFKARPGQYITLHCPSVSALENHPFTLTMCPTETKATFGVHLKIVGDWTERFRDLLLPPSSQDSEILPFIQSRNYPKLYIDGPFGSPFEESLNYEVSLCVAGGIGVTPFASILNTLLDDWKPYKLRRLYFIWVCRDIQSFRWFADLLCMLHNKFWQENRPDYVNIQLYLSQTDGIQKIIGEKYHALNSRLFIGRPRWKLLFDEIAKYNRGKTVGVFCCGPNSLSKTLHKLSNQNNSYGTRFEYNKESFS
# Streptavidin (Streptomyces avidinii), sequence (P22629 whole entry, looked up): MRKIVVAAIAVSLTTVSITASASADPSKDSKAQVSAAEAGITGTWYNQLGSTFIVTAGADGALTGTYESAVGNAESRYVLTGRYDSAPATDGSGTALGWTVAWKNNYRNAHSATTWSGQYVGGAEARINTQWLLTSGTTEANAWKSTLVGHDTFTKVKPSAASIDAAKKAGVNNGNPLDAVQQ
# NADPH oxidase 2 (Homo sapiens), sequence (P04839 whole entry, looked up): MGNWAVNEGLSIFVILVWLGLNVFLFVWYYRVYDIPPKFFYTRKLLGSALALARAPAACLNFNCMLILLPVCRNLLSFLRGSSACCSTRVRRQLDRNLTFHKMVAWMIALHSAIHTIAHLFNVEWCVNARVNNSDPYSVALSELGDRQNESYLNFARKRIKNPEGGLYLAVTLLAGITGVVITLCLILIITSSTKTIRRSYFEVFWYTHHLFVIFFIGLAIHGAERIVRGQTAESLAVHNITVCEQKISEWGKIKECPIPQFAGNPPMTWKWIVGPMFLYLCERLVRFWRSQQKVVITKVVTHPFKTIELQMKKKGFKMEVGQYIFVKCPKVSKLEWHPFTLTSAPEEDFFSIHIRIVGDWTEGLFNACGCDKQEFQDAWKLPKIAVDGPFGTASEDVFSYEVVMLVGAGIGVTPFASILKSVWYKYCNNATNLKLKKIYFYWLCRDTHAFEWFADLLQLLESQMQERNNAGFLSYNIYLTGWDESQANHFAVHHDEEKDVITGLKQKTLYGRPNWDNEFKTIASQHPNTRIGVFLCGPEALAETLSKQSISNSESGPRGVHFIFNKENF
Structure (SMILES),composite z-score [1],z-score [2],z-score [3],z-score [4],z-score [5],composite z-score [6],composite z-score [7],composite z-score (Torsin-1A (Homo sapiens) [8]),composite z-score (Torsin-1A (Homo sapiens) [9]),composite z-score [10],z-score [11],composite z-score [12],z-score [13],z-score [14],z-score [15],z-score [16],z-score [17],z-score [18],z-score [19],z-score [20]
CC[C@@H]1C(Sc2ccccc2)C(C(=O)O)[C@H](c2ccc(C)cc2)N1S(=O)(=O)c1ccc(C)cc1 (stereo not given in full),0.142 and 0.0997,-0.318 (inactive) and -2.15 (inactive),0.281 (inactive) and 0.139 (inactive),-0.574 (inactive) and -0.415 (inactive),-0.0531 (inactive) and -0.545 (inactive),1.46 and 1.59,-0.025 and -0.0736,1.19 and 0.429,1.5 and -0.0197,0.801 and -0.436,-1.08 (inactive) and -0.135 (inactive),0.417 and -0.214,0.519 (inactive) and -0.178 (inactive),0.677 (inactive) and -0.514 (inactive),-0.0111 (inactive) and -0.657 (inactive),0.683 (inactive) and -2.21 (inactive),-0.473 and 0.388,0.668 (inactive) and 0.333 (inactive),0.464 (inactive) and 0.356 (inactive),2.07 and 0.173
CCCC[C@@H]1CN2[C@H](c3ccc(Br)cc3)[C@@H](C)CC[C@H]2C(=O)O1,-0.134 and -0.107,-0.394 (inactive) and -0.261 (inactive),-0.379 (inactive) and -0.292 (inactive),-0.343 (inactive) and 0.285 (inactive),0.903 (inactive) and 0.466 (inactive),-0.13 and 0.159,-0.261 and -0.0531,0.0781 and 0.436,0.516 and -0.16,0.11 and 0.152,0.469 (inactive) and -0.0124 (inactive),-0.308 and -0.0132,1.56 (inactive) and 1.12 (inactive),0.395 (inactive) and 0.586 (inactive),1.2 (inactive) and -0.241 (inactive),0.492 (inactive) and 0.318 (inactive),0.57 and -0.262,0.203 (inactive) and -0.527 (inactive),0.332 (inactive) and -0.0635 (inactive),-0.884 and -1.79
C=C[C@H](OC)[C@@H](O)c1ccc(O)c(F)c1,-0.542 and -1.18,-0.217 (inactive) and -0.324 (inactive),-0.263 (inactive) and -1.21 (inactive),1.53 (inactive) and 0.353 (inactive),1.41 (inactive) and 0.473 (inactive),-1.42 and -1.09,-0.409 and -0.32,-1.55 and -3.36,-1.77 and -2.26,-1.28 and -0.249,-0.809 (inactive) and 0.573 (inactive),-0.266 and -0.148,-0.0463 (inactive) and 0.351 (inactive),0.125 (inactive) and 0.702 (inactive),-0.389 (inactive) and -0.0295 (inactive),-0.138 (inactive) and 0.403 (inactive),-0.141 and 0.723,-1.01 (inactive) and -0.872 (inactive),-0.137 (inactive) and -0.407 (inactive),0.0933 and -0.503
CCOC(=O)[C@H](CC(C)C)NC(=O)CCC1CC(OC(=O)NCc2cccc3ccccc23)CC2(CCCC(COC(=O)NCc3ccccc3)O2)O1 (stereo not given in full),-0.147,-0.649 (inactive),-0.583 (inactive),0.286 (inactive),1.5 (inactive),-0.339,0.0038,-1.07,-0.964,-0.0293,-0.42 (inactive),-0.393,0.56 (inactive),-0.166 (inactive),-1.33 (inactive),0.097 (inactive),-0.194,0.209 (inactive),0.0251 (inactive),0.281
CC(C)=NO[C@@H](C)c1cc(-c2c(C)cc(C)cc2C)no1,-0.278,-2.11 (inactive),-1.37 (inactive),1.49 (inactive),-0.49 (inactive),0.186,-0.128,0.0381,-0.281,-0.104,-2.27 (inactive),-0.278,0.944 (inactive),0.371 (inactive),1.37 (inactive),-1.23 (inactive),0.702,-0.639 (inactive),-1.28 (inactive),-1.13
